Experimental data taken from article PMC5540273 (PLoS ONE, 2017).

These molecules were tested on TIE1. Settings: concentration: 1 μM,replicates: in singlicate; n = 1.
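Note: KINOMEscan kinase panel screen.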

SMILES | %Inh
OCCn1cc(-c2cnc3nnn(Cc4ccc5ncccc5c4)c3n2)cn1 | 0%
CC(=O)Nc1nc2cnc(Nc3cc(NC(=O)c4cccc(CC(C)(C)C#N)c4)ccc3C)nc2s1 | 20%
CCNCC(Cc1ccccc1)NC(=O)c1cc(Br)c(-c2ccnc3[nH]ccc23)s1.Cl.Cl (stereo not shown) [GSK1383280] | 75%
N#Cc1cccc(C(=O)NC2CCN(c3ccnc(Nc4ccc(F)cc4)n3)C2)c1 (stereo not shown) [GSK1379708] | 3%
CN1CCN(CCCNc2nccc(-c3c(-c4ccc(F)cc4)nn4cc(C(N)=O)ccc34)n2)CC1 [GW622475] | 6%
O=C(Nc1n[nH]c2cc(-c3ccco3)ccc12)C1CC1 [SB-737447] | 17%
CCOC(=O)N1CCC(n2cnc(-c3ccc(F)cc3)c2-c2ccnc(N)n2)CC1 [SB-219952] | 12%
COc1cc2ncn(-c3cc(OCC4CCCCC4)c(C(N)=O)s3)c2cc1OC [GSK204559] | 19%
CSc1nccc(-c2c(-c3ccc(F)cc3)ncn2CCCN2CCOCC2)n1.Cl [SB-217146] | 0%
CCn1c(-c2nonc2N)nc2cncc(Br)c21 [SB-738004] | 0%
Cn1ccc2ncnc(Oc3ccc(NC(=O)Nc4cccc(C(F)(F)F)c4)c(F)c3)c21 | 96.7%
Cc1cccc(-c2nc(Nc3ccncc3)c3sccc3n2)n1 [GW869641] | 43%
Cn1cc(-c2cccc3c(N)c(C(N)=O)nnc23)cn1 | 6%
CCN1CCN(CCCC(=O)Nc2n[nH]c3nc(-c4ccc(O)cc4)c(Br)cc23)CC1 [SB-731579] | 19%
Cn1ccc2ncnc(Oc3ccc(NC(=O)Nc4cc(C(C)(C)C)on4)c(Cl)c3)c21 | 88%
Cc1n[nH]c2cc(Nc3ccnc(Nc4cccc(CN5CCOCC5)c4)n3)ccc12 [GW682569] | 45%
CS(=O)(=O)c1cccc(CNc2nc(Nc3ccc4c(c3)[C@@H]3C[C@@H]4CNC3=O)ncc2C(F)(F)F)c1 | 83%
Cc1ccc(C(=O)Nc2ccc(Oc3ccc4nc(NC(=O)C5CC5)cn4c3)c(F)c2)c(=O)n1-c1ccccc1 | 95%
COC(=O)Nc1nc2cc(Oc3ccc(NC(=O)Nc4cc(C(F)(F)F)ccc4Cl)cc3)ccc2[nH]1.Cl [GW697465] | 91.5%

SMILES | %Inh
CC(C)c1nc(-c2cccc(NS(=O)(=O)c3ccccc3)c2)c(-c2ccnc(Nc3ccc4c(c3)CN(C)CC4)n2)s1 [GSK1649598] | 91.5%
Cn1ccc2ncnc(Oc3ccc(NC(=O)Nc4cccc(C(F)(F)F)c4)c(Cl)c3)c21 | 85%
CC(=O)Nc1ccc(-c2cc3ncnc(SCC(=O)O)c3s2)cc1 | 17%
C[C@@H](Oc1cc(-n2cnc3cc(-c4cnn(C)c4)ccc32)sc1C(N)=O)c1ccccc1Cl [GSK580432] | 94.2%
CC(C(=O)NC1CCN(c2ccnc(Nc3ccc(F)cc3)n2)C1)c1ccc(Cl)cc1 (stereo not shown) [GSK1379713] | 12%
c1ccc(Oc2ccc(Nc3ccnc4ccc(-c5ccccn5)cc34)cc2)cc1 [GW407034] | 2%
COc1cc2c(Nc3ccc(NC(=O)c4ccccc4)cc3)ncnc2cc1OCCCN1CCOCC1 [GSK301329] | 24%
Nc1nccc(-c2ccc3c(N)n[nH]c3c2)n1 [GSK1034945] | 0%
CNC(=O)c1ccccc1Nc1nc(Nc2cccc(CS(C)(=O)=O)c2)ncc1C.O=CO [GSK1520489] | 95%
C[C@@H]1CNc2c(sc3ccc4nc(-c5ccncc5)ccc4c23)C(=O)N1 | 0%
CCn1c(-c2nonc2N)nc2cncc(CNC3CCNCC3)c21.Cl [SB-747651] | 5%
O=C(Nc1cccc(Oc2ccc3nccn3n2)c1)Nc1cccc(C(F)(F)F)c1 | 75%
Cc1ccc(Nc2ccnc(Nc3ccc4c(c3)CS(=O)(=O)C4)n2)cc1O.Cl [GW579362] | 88%
O=C(Nc1cccc(C(F)(F)F)c1)c1cccc(Oc2ccc3nccn3n2)c1 | 39%
NC(=O)c1ccc(-c2cc3ncnc(SCC(=O)O)c3s2)cc1 | 0%
COC(=O)c1cccc(NC(=O)NC2CCN(c3ccnc(Nc4cc(OC)c(OC)c(OC)c4)n3)C2)c1 (stereo not shown) [GSK1379767] | 19%
Cc1cccc2c(-c3ccncc3)c(-c3ccc(F)cc3)nn12.Cl [GW461487] | 0%
CN(c1cccc(CNc2nc(Nc3ccc4c(c3)CC(=O)N4)ncc2C(F)(F)F)c1)S(C)(=O)=O | 75%
